# Reference: PubChem BioAssay (Tox21)
# Unmarked numbers belong to inactive results. Records with an inconclusive call do not appear. A call without a number means that no potency is given here. Activity calls are given as the source filed them. Unless noted, calls follow the shape of the dose curve; as a rule, active = well fitted curve in the direction sought with a large enough effect in the repeat runs; inconclusive = weak or mixed curves; inactive = no such curve, though single readings can be large; an effect the other way counts as inactive or inconclusive.
# Experiments:
# [1] = qHTS assay to identify small molecule agonists of the hypoxia (HIF-1) signaling pathway (AID 1224846; active = well fitted activation curve with a large enough effect in the signal ratio in the repeat runs, not every such curve was filed as active; the % refers to the signal ratio)
# In short: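 Compounds added to ME-180 cells carrying hypoxia-response-element beta-lactamase reporter (0.5% dialyzed FBS, 5 h preplating), 17 h at 37C; agonist activity detected by CCF4-AM B/G FRET read-out.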
# [2] = qHTS assay to identify small molecule agonists of H2AX - cell viability counter screen (AID 1224847; calls by dose curve; also: nearly all actives have a fitted effect of over 30% in size; also: potency is read from the fitted curve at half-maximal effect)
# In short: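 CHO-K1 cells plated overnight at 37C, then exposed 3 h at 37C to compounds at 15 concentrations (0.76% DMSO final). Viability by CellTiter-Glo luminescence after 30 min at room temperature.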
# [3] = qHTS assay to identify small molecule antagonists of the estrogen related receptor (ERR) signaling pathway from Tox21 library (AID 1224848); also: nearly all actives have a fitted effect of over 50% in size; also: potency is read from the fitted curve at half-maximal effect
# In short: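 Quantitative high-throughput format: ERR reporter cells (2,000/well) pre-incubated 6 h, treated 18 h at 37 C with compounds in DMSO alongside positive and negative controls, then read by ONE-Glo luminescence.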
# [4] = qHTS assay to identify small molecule agonists of the estrogen related receptor (ERR) signaling pathway from Tox21 library (AID 1224849; calls by dose curve; also: nearly all actives have a fitted effect of over 15% in size); conditions: ERR reporter cell line, ONE-Glo luciferase, 18 h; at 92.4 µM (top of the series) unless noted
# In short: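 Luminescent agonist read-out (One-Glo, 30-minute room-temperature incubation) following 18-hour compound treatment at 37 C of the ERR cell line, which had been plated 6 hours before dosing.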
# [5] = qHTS RealTime-Glo MT Cell Viability Assay in HepG2 cells - 24 hour (AID 1224867); also: nearly all actives have a fitted effect of over 50% in size
# In short: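 HepG2 cells were seeded at 600 cells/well together with NanoLuc luciferase and a cell-permeant prosubstrate, preincubated 5 h at 37 C/5% CO2, then pin-dosed with compounds in DMSO. Nonlytic luminescence from viable cells was read at each time point.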
# [6] = qHTS RealTime-Glo MT Cell Viability Assay in HEK293 cells - 32 hour (AID 1224868); also: nearly all actives have a fitted effect of over 50% in size; also: potency is read from the fitted curve at half-maximal effect
# In short: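 HEK293 cells were seeded at 600 cells/well together with NanoLuc luciferase and cell-permeant prosubstrate, preincubated 5 h at 37 C/5% CO2, then given compound in DMSO by pintool. Luminescence from viable-cell prosubstrate reduction was read repeatedly over 40 h.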
# [7] = A CellTox Green Cytotoxicity Assay to monitor cytotoxicity in HEK293 cells - 0 hour (AID 1224869); also: nearly all actives have a fitted effect of over 50% in size
# In short: (§1)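 Fluorescence from a DNA-binding dye excluded by viable cells was measured repeatedly in the same HEK293 wells (600 cells/well) during continuous compound exposure at 37 C. Each assay gives one read point: 0, 8, 16, 24, 32 or 40 h.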
# [8] = qHTS RealTime-Glo MT Cell Viability Assay in HepG2 cells - 40 hour (AID 1224870); also: nearly all actives have a fitted effect of over 50% in size
# In short: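 HepG2 cells (600/well) mixed with RealTime-Glo MT reagent, settled 5 h at 37 C/5% CO2 before compound addition. Nonlytic NanoLuc luminescence from viable-cell prosubstrate reduction read repeatedly during 40 h treatment at 37 C.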
# [9] = A CellTox Green Cytotoxicity Assay to monitor cytotoxicity in HEK293 cells - 40 hour (AID 1224871); also: nearly all actives have a fitted effect of over 45% in size
# In short: as §1
# [10] = qHTS assay to identify small molecule agonists of H2AX (AID 1224845; active = well fitted activation curve with a large enough effect in the signal ratio in the repeat runs, not every such curve was filed as active; the % refers to the signal ratio)
# In short: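 Wild-type CHO-K1 cells, plated overnight, exposed 3hr at 37C to 15 concentrations (0.76% DMSO final). Lysed, then HTRF anti-pH2AX (S139) cryptate and anti-H2AX-d2 antibodies, 24 hr room temperature; 665/620 nm emission read.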
SMILES,outcome [1],Potency [2],Potency [3],"activity change, positive = activation [4]",Potency [5],Potency [6],Potency [7],Potency [8],Potency [9],Potency [10]
CCNc1nc(N)nc(Cl)n1,inactive,inactive,inactive,3.57%,inactive,inactive,inactive,inactive,inactive,–
CC(C)(O)CCc1ccccc1,inactive,inactive,–,–,inactive,inactive,inactive,inactive,inactive,–
CCN(Cc1cccc(S(=O)(=O)O)c1)c1ccc(C(=C2C=CC(=[N+](CC)Cc3cccc(S(=O)(=O)O)c3)C=C2)c2ccc(O)cc2S(=O)(=O)[O-])cc1,inactive,19.4 µM (active),16.6 µM (active),-59.2% [at 42.5 µM],inactive,inactive,inactive,inactive,inactive,–
COc1cc(NCc2ccc3nc(N)nc(N)c3c2C)cc(OC)c1OC,inactive,0.22 µM (active),0.0473 µM (active),-56.3% [at 42.5 µM],inactive,26.8 nM (active),inactive,inactive,inactive,–
Nc1ccc(N=Nc2ccc(N)cc2)cc1,inactive,inactive,–,–,inactive,inactive,inactive,inactive,inactive,–
CCCCC(CC)COS(=O)(=O)O (stereo unspecified),inactive,inactive,inactive,3.39%,inactive,inactive,inactive,inactive,–,–
CC1C(C)(C)C2=C(C(=O)CCC2)C1(C)C (stereo unspecified),inactive,inactive,inactive,-0.756%,inactive,inactive,inactive,inactive,inactive,–
C/C(C=O)=C\c1ccccc1,inactive,inactive,–,–,inactive,inactive,inactive,inactive,inactive,–
CCN(CC)c1ccc(C(=C2C=CC(=[N+](CC)CC)C=C2)c2ccc(S(=O)(=O)O)cc2S(=O)(=O)[O-])cc1,inactive,12.7 µM (active),9.69 µM (active),-60.1%,inactive,inactive,inactive,inactive,inactive,–
Cc1cc([N+](=O)[O-])ccc1N,inactive,inactive,–,–,inactive,inactive,inactive,inactive,inactive,–
Cc1ccc(Nc2c(F)cccc2Cl)c(CC(=O)O)c1,inactive,inactive,inactive,-14.1% [at 42.5 µM],inactive,inactive,inactive,inactive,inactive,–
C[C@@H]1C[C@H]2[C@@H]3CCC4=CC(=O)C=C[C@]4(C)[C@@]3(F)[C@@H](O)C[C@]2(C)[C@@]1(O)C(=O)COP(=O)(O)O,inactive,inactive,–,–,inactive,inactive,inactive,inactive,inactive,–
CC(C)C(O)C(C)(C)CO (stereo unspecified),inactive,inactive,0.891 µM (active),-71.7%,inactive,801 nM (active),inactive,inactive,inactive,–
CC/C=C\C/C=C\C/C=C\CCCCCCCC(=O)OCC,inactive,inactive,–,-28.4%,inactive,inactive,inactive,inactive,–,–
CCCCCCCCCCCC(=O)OCC(O)CO (stereo unspecified),inactive,inactive,inactive,2.33%,inactive,inactive,inactive,inactive,inactive,–
Cc1ccc2c(c1[N+](=O)[O-])C(=O)c1ccccc1C2=O,inactive,inactive,inactive,–,inactive,958 nM (active),inactive,inactive,inactive,–
CC(=O)OCCC(C)CC(C)(C)C (stereo unspecified),inactive,inactive,inactive,4.15%,inactive,–,inactive,inactive,–,–
Cc1c(C2(c3cc(Br)c(O)c(Br)c3C)OS(=O)(=O)c3ccccc32)cc(Br)c(O)c1Br,inactive,9.77 µM (active),11.8 µM (active),-68%,inactive,inactive,inactive,inactive,inactive,–
CS(=O)(=O)c1ccc([C@@H](C[C@H]2CCC(=O)C2)C(=O)Nc2cnccn2)cc1Cl,inactive,inactive,–,–,inactive,inactive,inactive,inactive,inactive,–
CCC1CCC(CCC(=O)O)C1 (stereo unspecified),inactive,inactive,inactive,-14.4%,inactive,inactive,inactive,inactive,inactive,–
CCCCCCCC(=O)Oc1c(Br)cc(C#N)cc1Br,–,–,48.4 µM (active),-61.8%,inactive,38800 nM (active),inactive,inactive,–,inactive
CCOC(=O)Oc1ccc(CCNC(=O)[C@H](CCSC)NC(C)=O)cc1OC(=O)OCC,inactive,inactive,–,–,inactive,inactive,inactive,inactive,inactive,–
